From ChEMBL document CHEMBL1201862, “PubChem BioAssay data set” (2004)
The whole screen tested about 15,000 sequences, of which about 800 (5.3%) were called active. Rule as the data show it: active = GI50 up to about 1.1 µM and inactive = higher. Not all results are given here. Entries with a potency or affinity are not part of this list.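 Compound exposure: 48 hours, 5 concentrations, 96-well plates. At the GI50, growth is halved.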

These substances were tested on DMS-114 (assay: NCI tumour cell line growth inhibition, 48 h).

Substance | GI50
[Bis(aminomethyl)tetramethylenesilane]dichloropaltinum(II), CHEMBL2146205 | 5.89 µM
[Bis(aminomethyl)diethylsilane]tetrachloroplatinum(IV), CHEMBL2146203 | 2.23 µM
cis-Bis[[(trimethylsilyl)methyl]amino]tetrachloroplatinum(IV), CHEMBL2146191 | 4.09 µM
[Bis(aminomethyl)pentamethylenesilane]dichloropaltinum(II), CHEMBL2146202 | 4.01 µM
[Bis(aminomethyl)dimethylsilane]dichloroplatinum (II), CHEMBL2146201 | 12 µM
[Bis(aminomethyl)pentamethylenesilane]tetrachloropaltinum(IV), CHEMBL2146204 | 2 µM
[Bis(aminomethyl)ethylmethylsilane]tetrachloroplatinum(IV), CHEMBL2146192 | 1.17 µM
mu-(1,7-nanodiamine-N,N')bis-(cis-aminedichloroplatimum (II)), CHEMBL2146215 | 6.18 µM
[Bis(aminomethyl)dimethylsilane]tetrachloroplatinum(IV), CHEMBL2146190 | 1.38 µM
[Bis(aminomethyl)tetramethylenesilane]tetrachloropaltinum(IV), CHEMBL2146189 | 1.91 µM
